Measured values as given in PubChem BioAssay (NCI).
The panel holds about 83,000 compounds, 20% with a hit somewhere; the sample as a whole holds those more often.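 Compound tested at a single concentration for 48 hours in 96-well plates; a percent growth value below 10 was scored as active.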 The source made the active and inactive calls.

Tests used:
Test in all cases: NCI-60 one-dose screen, 48 h (100 = growth as untreated, 0 = no growth, -100 = all killed)
Details in all cases: 10 µM unless noted
DU-145 prostate = tested on: DU-145 prostate
K-562 leukemia = tested on: K-562 leukemia
MALME-3M melanoma = tested on: MALME-3M melanoma
MDA-MB-231 breast = tested on: MDA-MB-231 breast
RXF 393 renal = tested on: RXF 393 renal
SF-268 CNS = tested on: SF-268 CNS
SF-295 CNS = tested on: SF-295 CNS
SF-539 CNS = tested on: SF-539 CNS
UACC-257 melanoma = tested on: UACC-257 melanoma
M14 melanoma = tested on: M14 melanoma

Measured: growth

CN1CCN(Cc2ccc(NC(=O)c3cncc(C#Cc4cnc(N)c5ccc(F)cc45)c3)cc2C(F)(F)F)CC1
active: DU-145 prostate 4.11% | K-562 leukemia -63.7% | MALME-3M melanoma -17.2% | MDA-MB-231 breast -58.2% | RXF 393 renal -3.82% | SF-539 CNS -3.72% | M14 melanoma -0.651%
inactive: SF-268 CNS 29.6% | SF-295 CNS 28.2% | UACC-257 melanoma 47.5%

CNC1=CC(=O)c2c(C(=O)OC)c(C)[n+]([O-])c(C)c2C1=O
active: MALME-3M melanoma -46.2%
inactive: DU-145 prostate 68.7% | K-562 leukemia 71% | MDA-MB-231 breast 63.8% | RXF 393 renal 74.4% | SF-268 CNS 89.2% | SF-295 CNS 86.4% | SF-539 CNS 83.8% | UACC-257 melanoma 49.3% | M14 melanoma 24%

O=C(Nc1ncc(Cc2cc(C(F)(F)F)ccc2Cl)s1)c1cccs1
inactive: DU-145 prostate 72.7% | K-562 leukemia 10.7% | MALME-3M melanoma 50.7% | MDA-MB-231 breast 77.8% | RXF 393 renal 42.7% | SF-268 CNS 63.9% | SF-295 CNS 41% | SF-539 CNS 79.7% | UACC-257 melanoma 73.3% | M14 melanoma 49.3%

Cc1ccc2nc(-c3ccc(C(=O)NNC(=S)Nc4ccccc4)cc3)[nH]c2c1
inactive: DU-145 prostate 102% | K-562 leukemia 62.5% | MALME-3M melanoma 94.5% | MDA-MB-231 breast 99.6% | RXF 393 renal 91.1% | SF-268 CNS 99.7% | SF-295 CNS 90% | SF-539 CNS 99.4% | UACC-257 melanoma 102% | M14 melanoma 88.6%

O=C(NNc1cnccn1)c1nc2cc(F)ccc2n2cccc12
active: RXF 393 renal 9.53% | SF-539 CNS 5.57% | UACC-257 melanoma -9.5% | M14 melanoma 5.33%
inactive: DU-145 prostate 25.7% | K-562 leukemia 10.8% | MALME-3M melanoma 11% | MDA-MB-231 breast 27.5% | SF-268 CNS 26% | SF-295 CNS 12.9%

COc1cc(-c2nc3cc(Cl)c(Cl)cc3[nH]2)ccc1OCC(=O)N=Nc1c(O)[nH]c2ccc(Cl)cc12
active: DU-145 prostate 6.51% | K-562 leukemia -11.7% | MALME-3M melanoma -16.4% | MDA-MB-231 breast -43.8% | RXF 393 renal -6.73% | SF-268 CNS -24.5% | SF-295 CNS -18% | SF-539 CNS -36% | UACC-257 melanoma 7.43% | M14 melanoma -35.8%

CCN1CCN(C(=O)[C@]23CC[C@@H](C)[C@H](C)[C@@H]2C2=CC[C@@H]4[C@@]5(C)C/C(=C/c6cccnc6)C(=O)C(C)(C)[C@@H]5CC[C@@]4(C)[C@]2(C)CC3)CC1
inactive: DU-145 prostate 48% | MALME-3M melanoma 12% | MDA-MB-231 breast 34.7% | SF-268 CNS 51% | SF-295 CNS 37.3% | UACC-257 melanoma 26% | M14 melanoma 40.9%
active: K-562 leukemia 6.46% | RXF 393 renal 3.08% | SF-539 CNS 8.77%

O=C1Nc2c(C(=O)O)cccc2/C1=N/c1n[nH]c(=S)s1
inactive: DU-145 prostate 98.5% | K-562 leukemia 41.3% | MALME-3M melanoma 105% | MDA-MB-231 breast 86.2% | RXF 393 renal 112% | SF-268 CNS 83.3% | SF-295 CNS 94.7% | SF-539 CNS 91.9% | UACC-257 melanoma 99.6% | M14 melanoma 90.9%

CCOc1ccc(-n2nc(C(=O)NCc3ccccc3OC)nc2-c2cc(OC)c(OC)c(OC)c2)cc1
inactive: DU-145 prostate 65.2% | K-562 leukemia 22.1% | MALME-3M melanoma 87.5% | MDA-MB-231 breast 17.8% | RXF 393 renal 43.5% | SF-268 CNS 54.1% | SF-295 CNS 34.8% | SF-539 CNS 49.2% | UACC-257 melanoma 62.7% | M14 melanoma 42.2%

CNC(C)[C@H]1CCC2C3CC=C4C(=O)[C@@H](NC(=O)C=C(C)C)CC[C@]4(C)C3CC[C@@]21C (stereo not given in full)
active: K-562 leukemia -62.1% | MALME-3M melanoma -52.2% | MDA-MB-231 breast -12.4% | RXF 393 renal -59% | SF-268 CNS -15.7% | SF-295 CNS -8.38% | SF-539 CNS -92.5% | UACC-257 melanoma -30.8% | M14 melanoma -53.7%
inactive: DU-145 prostate 52.9%

C=CCOC(=O)C1=C(C)N(CC)C(=O)NC1c1c(Cl)n(C)c2ccccc12 (stereo not given)
inactive: DU-145 prostate 106% | K-562 leukemia 99.1% | MALME-3M melanoma 99.3% | MDA-MB-231 breast 96.7% | RXF 393 renal 108% | SF-268 CNS 92.9% | SF-295 CNS 88.6% | SF-539 CNS 98.4% | UACC-257 melanoma 98.4% | M14 melanoma 88.6%

CCN1C(=O)N(CC)C2C1NC(=S)N2/N=C/c1ccc(C(F)(F)F)cc1 (stereo not given)
inactive: DU-145 prostate 90.5% | K-562 leukemia 37% | MALME-3M melanoma 44.1% | MDA-MB-231 breast 66.2% | RXF 393 renal 52.6% | SF-268 CNS 77.7% | SF-295 CNS 66.3% | SF-539 CNS 79.8% | UACC-257 melanoma 78.9% | M14 melanoma 53.4%

CC(C)(C)n1cc(-c2ccnc(NCCCNS(=O)(=O)c3ccc(C(F)(F)F)cc3)c2)c(-c2cccc(F)c2)n1
inactive: DU-145 prostate 92.6% | K-562 leukemia 30.9% | MALME-3M melanoma 105% | MDA-MB-231 breast 93.8% | RXF 393 renal 92.2% | SF-268 CNS 87.2% | SF-295 CNS 94.7% | SF-539 CNS 74.1% | UACC-257 melanoma 94.4% | M14 melanoma 81.2%

Cc1ccc(C2CC(c3nc(-c4ccc(Cl)cc4)oc3C)=NN2C(=O)c2ccncc2)cc1 (stereo not given)
inactive: DU-145 prostate 93.1% | K-562 leukemia 84.2% | MALME-3M melanoma 90.9% | MDA-MB-231 breast 71.6% | RXF 393 renal 74.8% | SF-268 CNS 81.6% | SF-295 CNS 87.9% | SF-539 CNS 89.5% | UACC-257 melanoma 97.1% | M14 melanoma 93.8%

N#CC1CCc2c(c(-c3ccc4nc(N)sc4c3)nc3ccc4[nH]ncc4c23)C1 (stereo not given)
active: RXF 393 renal 1.38% | SF-539 CNS -0.136%
inactive: DU-145 prostate 35.4% | K-562 leukemia 29.8% | MALME-3M melanoma 68.8% | MDA-MB-231 breast 54.9% | SF-268 CNS 63.1% | SF-295 CNS 23.1% | UACC-257 melanoma 88.7% | M14 melanoma 19.8%

CC1C=CC(OC(=O)C(C)(O)CCC(O)(C(=O)OC2CC(O)C(C(C)C)CC2(C)O)C(C)C)(C(C)C)CC1 (stereo not given)
active: DU-145 prostate -89% [4.63 µM] | K-562 leukemia -61.1% [4.63 µM] | MALME-3M melanoma -71.5% [4.63 µM] | MDA-MB-231 breast -59.7% [4.63 µM] | RXF 393 renal -87.3% [4.63 µM] | SF-268 CNS -43.9% [4.63 µM] | SF-295 CNS -86.9% [4.63 µM] | SF-539 CNS -95.5% [4.63 µM] | UACC-257 melanoma -88% [4.63 µM] | M14 melanoma -74.8% [4.63 µM]

Cc1ccc(S(=O)(=O)c2nc(-c3ccccc3)oc2Sc2nc3ccccc3s2)cc1
inactive: DU-145 prostate 100% | K-562 leukemia 42.9% | MALME-3M melanoma 66.4% | MDA-MB-231 breast 75.3% | RXF 393 renal 77.3% | SF-268 CNS 58.3% | SF-295 CNS 92.1% | SF-539 CNS 93.3% | UACC-257 melanoma 101% | M14 melanoma 13.4%

Cc1ncc(C(=O)Nc2ccc(CN3CCN(C)CC3)c(C(F)(F)F)c2)cc1C#Cc1cnc(N)c2ncccc12
inactive: DU-145 prostate 34% | SF-268 CNS 29.8% | SF-295 CNS 48.8% | SF-539 CNS 29.8% | UACC-257 melanoma 30.6%
active: K-562 leukemia -59.5% | MALME-3M melanoma -79% | MDA-MB-231 breast -78.9% | RXF 393 renal -18.9% | M14 melanoma -79.9%

CS(=O)(=O)Nc1cc(-c2ccc3ncc(C#N)c(Nc4ccc(F)c(Cl)c4)c3c2)cnc1Cl
active: MALME-3M melanoma -38.6% | MDA-MB-231 breast -0.718% | RXF 393 renal -39.2% | SF-268 CNS 8.18% | SF-295 CNS -28.2% | SF-539 CNS -27.4% | UACC-257 melanoma 4.72%
inactive: DU-145 prostate 10.2% | K-562 leukemia 16.2% | M14 melanoma 11.2%

O=C(N=Nc1c(O)[nH]c2ccccc12)Nc1ccc(F)cc1
inactive: DU-145 prostate 105% | K-562 leukemia 85% | MALME-3M melanoma 97.6% | MDA-MB-231 breast 94% | RXF 393 renal 110% | SF-268 CNS 104% | SF-295 CNS 95% | SF-539 CNS 94.9% | UACC-257 melanoma 93.9% | M14 melanoma 99.7%

Cc1ccc2c(-c3nnc(N)s3)cc(=O)oc2c1C
inactive: DU-145 prostate 116% | K-562 leukemia 87.3% | MALME-3M melanoma 104% | MDA-MB-231 breast 96.5% | RXF 393 renal 106% | SF-268 CNS 102% | SF-295 CNS 97.4% | SF-539 CNS 102% | UACC-257 melanoma 106% | M14 melanoma 101%

COc1cccc(/C=N/NC(=O)c2ccccc2N2CCCC2)c1O
inactive: DU-145 prostate 68% | K-562 leukemia 13.6% | MALME-3M melanoma 75.7% | MDA-MB-231 breast 47.8% | RXF 393 renal 63.8% | SF-268 CNS 38.8% | SF-295 CNS 86.2% | SF-539 CNS 61.8% | M14 melanoma 48.5%
active: UACC-257 melanoma -29.8%

C[C@]1(O)CC(=O)[C@]2(O)C3=C(C=C[C@]2(O)C1)C(=O)c1c(O)cccc1C3=O
active: DU-145 prostate -82.3% | K-562 leukemia 5.36% | MALME-3M melanoma -96.7% | RXF 393 renal -85.3% | M14 melanoma -24.8%
inactive: MDA-MB-231 breast 30.2% | SF-268 CNS 85.4% | SF-295 CNS 89.8% | SF-539 CNS 82.4% | UACC-257 melanoma 77.3%

S=C(c1ccc2c(c1)OCO2)N1CCN(c2cccc(Cl)c2)CC1
active: DU-145 prostate -0.195% | SF-295 CNS 9.3% | SF-539 CNS -4.83%
inactive: K-562 leukemia 29% | MALME-3M melanoma 40.7% | MDA-MB-231 breast 36.2% | RXF 393 renal 42.1% | SF-268 CNS 41% | UACC-257 melanoma 54% | M14 melanoma 13.5%

CCn1cc(CNc2ccc(C(=O)Nc3cc4cc(OC)c(OC)cc4c(C)n3)cc2)cn1
inactive: DU-145 prostate 67.2% | K-562 leukemia 30.8% | MALME-3M melanoma 54.6% | MDA-MB-231 breast 79.6% | RXF 393 renal 80.4% | SF-268 CNS 60.6% | SF-295 CNS 60.4% | SF-539 CNS 70.5% | UACC-257 melanoma 56.2% | M14 melanoma 48.8%

CC1(C)N=C(N)N=C(N)N1c1ccc(CCCCc2ccccc2)c(Cl)c1
active: SF-539 CNS -3.79% | UACC-257 melanoma 3.22%
inactive: DU-145 prostate 27% | K-562 leukemia 18% | MALME-3M melanoma 52.2% | MDA-MB-231 breast 42.5% | RXF 393 renal 30.6% | SF-268 CNS 19.6% | SF-295 CNS 29.6% | M14 melanoma 33.5%
